In PubChem BioAssay AID1006 (Sanford-Burnham Center for Chemical Genomics, 2008):
Among all 200,000 compounds or so, about 3,000 (1.5%) were called active. The sample as a whole holds a higher share of actives than the screen did. Values without a mark were called inactive.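 The calls were made as follows: active = inhibition above about 50% when tested at 10 µM (limit read from the data); inactive = the rest.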

biological target: Luciferin 4-monooxygenase (Photinus pyralis) (UniProt P08659); assay: inhibition of purified FLuc reporter enzyme – biochemical, luminescence, ATPLite, artefact control for luciferase-based inhibitor screens, primary screen (AID 1006); conditions: ATPLite firefly luciferase biochemical luminescence, 10 min; at 10 µM; stronger effect = higher value
Sequence (P08659 whole entry, looked up): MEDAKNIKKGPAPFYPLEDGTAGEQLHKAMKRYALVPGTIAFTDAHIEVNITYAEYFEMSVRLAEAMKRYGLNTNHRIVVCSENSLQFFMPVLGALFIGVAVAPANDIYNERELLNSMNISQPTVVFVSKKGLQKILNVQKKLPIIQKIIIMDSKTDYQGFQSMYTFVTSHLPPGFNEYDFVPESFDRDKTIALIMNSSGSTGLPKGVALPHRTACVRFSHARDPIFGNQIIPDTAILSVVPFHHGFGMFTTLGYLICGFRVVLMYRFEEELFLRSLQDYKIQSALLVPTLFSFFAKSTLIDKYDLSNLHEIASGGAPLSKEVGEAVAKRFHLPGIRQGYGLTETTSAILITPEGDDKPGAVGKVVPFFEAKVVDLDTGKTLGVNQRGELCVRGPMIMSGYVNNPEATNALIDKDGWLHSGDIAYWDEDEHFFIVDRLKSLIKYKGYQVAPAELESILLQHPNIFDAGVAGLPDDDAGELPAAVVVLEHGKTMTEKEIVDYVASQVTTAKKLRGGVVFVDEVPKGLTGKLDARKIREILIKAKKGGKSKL

Row | Compound | inhibition
1 | CCc1ccc(Oc2nc([N+](=O)[O-])nn2C)cc1 | -9.5%
2 | CC(C)(C)C1C/C(=C/c2ccco2)C(=O)/C(=C/c2ccco2)C1 (centres undefined) | -5.4%
3 | O=C(Nc1ccc(-c2ccc3nncn3n2)cc1)C1CCCCC1 | 26.9%
4 | Cc1ccc(-c2csc(SCC(=O)Nc3cc(C)on3)n2)cc1 | -4.8%
5 | COc1ccc(OC)c(S(=O)(=O)Nc2cccc(-c3ccc4nncn4n3)c2)c1 | -2.6%
6 | COc1ccc(C2Nc3ccccc3C(=O)N2c2ccc(Cl)cc2)cc1Cn1cc([N+](=O)[O-])cn1 (centres undefined) | -5.8%
7 | CCOc1ccc(OCc2cccc(C(=O)N(CC)CC)c2)cc1 | 68% (active)
8 | Cc1ccn(-c2cccc(-n3ccc(C)n3)n2)n1 | 61.1% (active)
9 | COc1ccc(-c2nc(-c3ccccc3)no2)c(OC)c1 | 85.4% (active)
10 | CC(C)N(Cc1ccccc1)C(=O)COC(=O)c1cnccn1 | -3.5%
11 | Cc1ccccc1C1=N/C(=C/c2cccnc2)C(=O)O1 | 34.5%
12 | COC(=O)NNC(=O)C1CCC(C)CC1 (centres undefined) | -4.8%
13 | C/C(=C\C(=O)c1ccc(Br)cc1)N1CCCCC1 | 3.9%
14 | CC(C)CCC(C)NC(=O)c1ccc2nccnc2c1 (centres undefined) | 2.8%
15 | COc1ccc(-n2c(=S)[nH]c3sc4c(c3c2=O)CCc2ccccc2-4)cc1 | 4.5%
16 | Cn1c(=NC(=O)c2cnccn2)sc2ccccc21 | 75.5% (active)
17 | O=C(/C=C\c1cn(-c2ccccc2)nc1-c1cccs1)N1CCOCC1 | 35.3%
18 | Cc1cccc(NC(=S)N2CCC(O)CC2)c1C | -0.2%
19 | S=C(NCCc1ccccc1)N1CCCCC1 | 9.6%
20 | Cc1nn(Cc2ccccc2)c(Cl)c1C(=O)OC1CCOC1=O (centres undefined) | -3.6%
21 | Cc1ccc(/C=C/C(=O)Nc2cc(S(=O)(=O)N3CCCCCC3)ccc2OCC(F)(F)F)o1 | -5.3%
22 | Cc1ccc(CN2CCN(Cc3cn(C)nc3-c3ccccc3)CC2CCO)o1 (centres undefined) | -4.5%
23 | O=C1/C(=C/c2cccs2)CCc2ccccc21 | 76% (active)
24 | Cn1c(-c2ccco2)nc2cc3ccccc3cc21 | 95.7% (active)
25 | CCCn1nc(Oc2nc(NC(C)C)nc(N(C)C)n2)ccc1=O | -7.4%
26 | O=C(NNc1ncnc2c1cnn2-c1ccccc1)c1ccco1 | 6%
27 | COc1ccc(C)cc1-n1nnnc1SCc1nc2ccccc2c(=O)[nH]1 | 0.3%
28 | CCN(CC)c1ccc(/C=N/Nc2nc(C)cc(=O)[nH]2)cc1 | 26.8%
29 | O=c1oc2ccccc2cc1-c1csc(Nc2ccc(O)cc2)n1 | 17.8%
